The results in this text go back to the supplement of paper PMC10681739.

The full ranking holds about 2,700 sequences; the median of “arbitrary fluorescence units” is about 4,100, and the highest 2% start at about 54,000. The entries come from a sample that favours the highest values as a whole.

The target in this assay is T1, ETS1 (UniProt P14921).
T1 sequence: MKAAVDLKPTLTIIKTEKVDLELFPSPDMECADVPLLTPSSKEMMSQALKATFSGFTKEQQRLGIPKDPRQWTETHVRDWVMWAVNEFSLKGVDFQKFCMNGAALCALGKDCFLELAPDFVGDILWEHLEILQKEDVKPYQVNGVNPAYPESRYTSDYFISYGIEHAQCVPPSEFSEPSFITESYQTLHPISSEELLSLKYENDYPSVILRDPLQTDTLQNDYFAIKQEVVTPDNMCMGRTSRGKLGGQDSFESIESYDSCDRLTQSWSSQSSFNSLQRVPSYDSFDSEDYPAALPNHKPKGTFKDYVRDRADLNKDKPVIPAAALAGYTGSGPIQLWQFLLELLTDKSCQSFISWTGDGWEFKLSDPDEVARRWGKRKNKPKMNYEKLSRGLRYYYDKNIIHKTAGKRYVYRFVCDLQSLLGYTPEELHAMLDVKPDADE
Description: ETS1 binding intensity (PBM fluorescence) (arbitrary fluorescence units); higher = stronger binding. The settings on record: ETS1 concentration 10 nM. The method, then: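 gcPBM on wild-type 36-bp genomic probes with two neighbouring ETS1 sites (4-24 bp apart). Recombinant human ETS1 (10 nM) was detected with anti-ETS1 antibody fluorescence. Values are medians over 3 replicate spots. The probes sit in constant array flanks that are not printed.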
In turn, TGGCGGAGGCGCCGGAAGTTTTCCGGCTTTCTGCTG gave an ETS1 binding intensity of 4500.
Consider CGGGCACTTCCGGCGCGAACCGCTACTTCCGGTGCG, for which the ETS1 binding intensity is 95900.
Regarding TCCACTTCCGGGTCCGGGACACCGCCCGGATCTTGC, the ETS1 binding intensity came to 64200.
CAAGCGATTCTTCCGCCTCAACTTCCTGAGTAGCTG showed an ETS1 binding intensity of 5800.
Under GACACAACTTCCGGCTTCTGGCGGCGGAAGAGGACA stands 90100.
CGGGACAGGAAGTGTGGACAGGCTCCTTCCTGTTTG had an ETS1 binding intensity of 15000.
TCCTCTTTCCGTTGTGAGCACCCTGCATCCTGGTGG showed an ETS1 binding intensity of 3800.
For the sequence AGCACTTCCTCAATTTCTGGCTCTACAGGATATTTC, the ETS1 binding intensity was 16100.
For the sequence AGCCCCACCATTTCCTGTGACTTCCTGGAGCCTGGC, the ETS1 binding intensity turned out to be 25600.
Consider TGATTTCCGCTTTCTCCCCAGTGATTGCTTCCTTCA, for which the ETS1 binding intensity came to 68300.
Turning to GTAACAGGAAGAAAATAATTTACCACATCCTTTATT, the ETS1 binding intensity is 975.
TGACAAGAGCCGGAACCGTCACTTCCGGCGGCGCGG had an ETS1 binding intensity of 24700.
With CAGCTAGGCTTCCTTCTCCTCCCTTCCTGTGCCTCC, the ETS1 binding intensity came out at 1100.
Sequence CGTGAGCGGAAGCGGCGCCATTCGTCTTCCGAGCGC showed an ETS1 binding intensity of 6670.
In turn, GCAACTTCCGCCCTGAGAAGGGTGGGGCTTCCGTCT came in with an ETS1 binding intensity of 63000.
The figure for AGTCTAGTTGCCAGGAAACAGGATGTGGGAGGGACA is 3800.
ATCTGCAGGATGTAAGAAGAATAGAAGGAAGCTGGG gave an ETS1 binding intensity of 1930.
For TGAAGACGGAAACCTGAGAACACCATTTCCTGTGCT, the ETS1 binding intensity amounted to 4470.
Take CAGCACGACTTCCTGGAGCGGGCCGGAAGTGACAAC: the ETS1 binding intensity amounted to 21000.
The figure for CTTCCCTGGTAACATCCGGCATCCTGGGGCTGCCAA is 18800.
GACCGCAGGAAGGGACGCGGCCGCACTTCCGGCGAC: the ETS1 binding intensity came to 8620.
Sequence GTCACTTCCGGCCCCGAGTTCGAGCCGCTTCCGGGT returned an ETS1 binding intensity of 115000.
For the sequence ACCCGGAAGCGCTTCACCCAGCCTGAGCGGAAGAAC, the ETS1 binding intensity came out at 5640.
As to CACGGTGATTTCCTGTAAACAACAGGAAATGTACAG, the ETS1 binding intensity is 22700.
The sequence CTTAGTTTCCTCTGGCGATGCTAAAGAGGAAGTTAC registered an ETS1 binding intensity of 2440.
The figure for CGGACCGGAAGTTGGGGTGACGCAATTTCCGGCGCG is 54200; for TCGGGCCCTGGCTTCCGTCACTTCCGCCCGTGCCTG it is 14700; for ACCCCCTGGCGGATGCTGTGTGTTTCCTGTGCTTAG it is 3420.
In turn, TCCTCCTCACTTCCGCCGGAGCGGAAACGGTGAGGA yielded an ETS1 binding intensity of 31200.
ACCGCCCGGAAGTGACGCGCCCGCGCATCCGGCCAC: the ETS1 binding intensity came out at 19800.
With GCACCAAGGGAAGTGGTTAAAACAGGAAGACCCGCT, the ETS1 binding intensity came out at 919.
TGCCACATCCTGTCTTTTTACCTCCTTTCCTGCTTA came in with an ETS1 binding intensity of 51200.
With AGCATTCCACTTCCTGTCTTGATTCCTGTATTAGAG, the ETS1 binding intensity turned out to be 62700.
As to GGTTGGTGATTGGCAGGATCCTGGTATCCGCTAACA, the ETS1 binding intensity was 278.
As for GCGCTTCGGGCCCTTCCGGCTTCCCGGGCCTCCCGG, the ETS1 binding intensity was 8330.
In turn, TGTAGGAGCTTCCTTGCAGCCTCAGGATGCCGAATT yielded an ETS1 binding intensity of 517.
CGCTGAACTTCCCGAGCTCGGGGTGGGATGTGGCCG yielded an ETS1 binding intensity of 734.
The figure for TATAAAACCATTTCCTTCTCTGGGAAATGAGATGTC is 3370; for CCTGAGTTTCCTTGTCTGGAGCTGCAGGATATTTGT it is 800.
As to GGCGGCGACGGAAGTGAAGTCACTTCCGGGCTGGGG, the ETS1 binding intensity turned out to be 21300.
Consider CAATTGAGGAAACAGGACCAAAGACAGGAAATGGCT, for which the ETS1 binding intensity was found to be 2860.
In turn, TTCCTCTCCTTTCCGCGAGACCTTCCGCGGTTATCC gave an ETS1 binding intensity of 178.
CAGGCCGGAAGTACGTGAGAGGAGACTTCCGGCCAC gave an ETS1 binding intensity of 31200.
Turning to CCAAGCTGGTTTCCTCTCCGGTTTCCTCCGGGGTGG, the ETS1 binding intensity was 3800.
In turn, GAGGCGCTTCCTCAGTTGGACTCCACTTCCTCTCCG returned an ETS1 binding intensity of 4590.
For the sequence CTCGCAGGCTTCCCGGCTGCAACTTCCGGCGCATGC, the ETS1 binding intensity worked out at 14600.
For the sequence GCAGAAGGGAGGAAGAAGCAGGCGGAAGCAGCCGGT, the ETS1 binding intensity was determined as 522.
Under CCATTCATTTCCTGCCTCCCCGAGTTCCGGCTGCGG stands 35800.
Regarding TGTTATTGGACAACTTCCAGGAAAACATCCTCAAGA, the ETS1 binding intensity was determined as 273.
The figure for ACAACTTCCGGCTGTAAAGATGGCGGCTTCCTAGTG is 96400; for TCCTGCCTCAGGATGCCGGGGGAGGAAGAGGAGCGG it is 258; for GCCCACATCCGGCCCCTCCTTGCCCCGGAACCTCCT it is 70100.
As to AACGTCCAGGAGGAAGTCAATTTCCTGGCCCTCAAT, the ETS1 binding intensity was determined as 5100.
Regarding GCACCCGGAAGCCGCTTGCGGGCTCCCGGAAGCGGC, the ETS1 binding intensity was found to be 8720.
The figure for GCCCCACTTCCCTCCCGCGGTCACACTTCCGGCGGC is 12500.
Regarding CCCACTTCCTGCCTCACCCTGAAGATCTTCCGGGCA, the ETS1 binding intensity stood at 56900.
Under CCTCCCGGAAGCCGCTGGCCCGCGCCGGAAAAGGTG stands 7300; under TGCCAAGTTACACTTCCTGTTTCCTCTCTGTGTGCC, 31700.
As to AACCAACAACTTACTTCCTTCCGGGTTTGGTGCAGA, the ETS1 binding intensity stood at 5690.
In turn, TGCGCATTTCCGCTCCTTGCCGGTTTTCCGGACCTC registered an ETS1 binding intensity of 36000.
For the sequence TCTACTTCCGGTTTGCCTGTGAATTCTTTCCTGGGC, the ETS1 binding intensity was 153000.
The sequence TCGGCCACTTCCGGCGCGCGGGGCGGAAAGCGGGCG came in with an ETS1 binding intensity of 75800.
The figure for GTAATACTTCGGGGAAATGCAGGATGCAGCTGCTGC is 243; for CGTCCACTGGAGGCTTCCTTCCGGCGCCCGCGTGCC it is 3590; for TGGTAACAGGCATTTCCGGTTTCCGGCCGGCTCCCT it is 61800.
In turn, CTTCGCCTTCCGCTGTGAATAATAGCTTCCTGAGGC yielded an ETS1 binding intensity of 10100.
TTCATTTCCGGCGGCGGAGGCGGCAGTTTCCTAAGC came in with an ETS1 binding intensity of 73000.
Take GCGCCTGATTCACTTCCCTCTTCCGCTCTGAGGCGT: the ETS1 binding intensity came out at 4680.
In the case of GTCACTTCCGGCGCCCGCCTACACGCACTTCCGTTC, the ETS1 binding intensity amounted to 88200.
For GCCGGAGACTAGCTTCCGCTTCCGGTGTGAGCGGCC, the ETS1 binding intensity was found to be 26200.
